Experimental data: PubChem BioAssay AID1159580 (chemical genetic matrix, 2015)
Values joined by “and” are separate entries in the source; they are usually repeats but may differ in a detail not shown here. Equal values may be shown once. About 2,000 (36%) of roughly 5,500 compounds were called active. Another 18% or so got no clear call; they are omitted. Cut-off read from the data, not from the text of the source: active = normalized growth mostly below about 0.91 (no sharp cut-off); inconclusive = no clear call, values can overlap the other calls; inactive = mostly above about 0.92. The list shows a part of the results.

Experiment: chemical genetic growth profiling, strain panel (AID 1159580);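 note: tested at 20 µM; growth read once vehicle control cultures reached saturation at 30 °C; 1 = growth at the plate median or of vehicle wells; lower values mean less growth of the strain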
Settings: S. cerevisiae deletion strains, growth OD
[1] = locus YMR307W, strain GAS1, active compounds read low
[2] = locus YPL055C, strain LGE1, active compounds read low

Measured: normalized growth

CC(N)Cc1c[nH]c2ccc(O)cc12 (centres undefined)
inactive: locus YAL013W, strain DEP1, active compounds read low 1.02 | locus YAL040C, strain CLN3, active compounds read low 1 | locus YCL061C, strain MRC1 (second series), active compounds read low 1 | locus YDR363W, strain ESC2, active compounds read low 1.03 | locus YER002W, strain NOP16, active compounds read low 1 | [1] 1 | locus YNL153C, strain GIM3, active compounds read low 1.01 | locus YNL175C, strain NOP13, active compounds read low 1.01 | locus YNL197C, strain WHI3, active compounds read low 1.04 | locus YNL224C, strain SQS1, active compounds read low 1.02 | locus YOR083W, strain WHI5 (second series), active compounds read low 1.01 | [2] 1.01

CC[C@@H](CO)NCCN[C@@H](CC)CO
inactive: locus YAL021C, strain ccr4, active compounds read low 1.01 | locus YAL026C, strain drs2, active compounds read low 1 | locus YAL030W, strain snc1, active compounds read low 1.01 | locus YBL061C, strain skt5, active compounds read low 1.02 | locus YBR009C, strain hhf1, active compounds read low 1 | locus YBR021W, strain FUR4, active compounds read low 1.02 | locus YBR023C, strain chs3, active compounds read low 1.04 | locus YBR171W, strain sec66, active compounds read low 1.02 | locus YBR229C, strain ROT2, active compounds read low 1.01 | locus YBR231C, strain swc5, active compounds read low 0.968 | locus YBR279W, strain paf1, active compounds read low 1.02 | locus YCL011C, strain gbp2, active compounds read low 1.03 | locus YCL016C, strain dcc1, active compounds read low 1.04 | locus YCL029C, strain bik1, active compounds read low 1 | locus YCL061C, strain MRC1, active compounds read low 1.03 | locus YCL069W, strain vba3, active compounds read low 1 | locus YCR088W, strain abp1, active compounds read low 1.01 | locus YDL005C, strain med2, active compounds read low 1 | locus YDL035C, strain GPR1, active compounds read low 1.02 | locus YDL040C, strain nat1, active compounds read low 1 | locus YDL074C, strain BRE1, active compounds read low 1.04 | locus YDL101C, strain DUN1, active compounds read low 1.02 | locus YDL134C, strain PPH21, active compounds read low 1.02 | locus YDL185W, strain tfp1, active compounds read low 1 | locus YDL192W, strain arf1, active compounds read low 1 | locus YDR001C, strain nth1, active compounds read low 1.01 | locus YDR069C, strain doa4, active compounds read low 0.996 | locus YDR101C, strain arx1, active compounds read low 0.987 | locus YDR137W, strain rgp1, active compounds read low 1.01 | locus YDR150W, strain NUM1, active compounds read low 1 | locus YDR159W, strain sac3, active compounds read low 0.959 | locus YDR162C, strain NBP2, active compounds read low 1.01 | locus YDR195W, strain ref2 0.964 | locus YDR297W, strain sur2, active compounds read low 1.02 | locus YDR318W, strain mcm21, active compounds read low 1.01 | locus YDR334W, strain swr1, active compounds read low 1.01 | locus YDR335W, strain msn5, active compounds read low 1.01 | locus YDR388W, active compounds read low 1 | locus YDR392W, strain spt3, active compounds read low 0.985 | locus YDR502C, strain sam2, active compounds read low 1.03 | locus YEL003W, strain gim4, active compounds read low 0.999 | locus YEL037C, strain rad23, active compounds read low 1.01 | locus YEL061C, strain CIN8 (second series), active compounds read low 1.01 | locus YEL061C, strain CIN8, active compounds read low 1.01 | locus YER015W, strain faa2, active compounds read low 1.01 | locus YER016W, strain bim1, active compounds read low 0.985 | locus YER110C, active compounds read low 1.01 | locus YER111C, strain swi4, active compounds read low 1.01 | locus YER155C, strain BEM2 (second series), active compounds read low 0.999 | locus YER155C, strain BEM2, active compounds read low 1.01 | locus YER167W, strain BCK2, active compounds read low 1.01 | locus YFR010W, strain ubp6, active compounds read low 1 | locus YGL078C, strain dbp3, active compounds read low 1 | locus YGL086W, strain mad1, active compounds read low 0.988 | locus YGL167C, strain pmr1, active compounds read low 1.01 | locus YGL173C, strain kem1, active compounds read low 1.01 | locus YGL227W, strain vid30, active compounds read low 1.02 | locus YGL240W, strain doc1, active compounds read low 0.995 | locus YGL248W, strain PDE1, active compounds read low 1.02 | locus YGL253W, strain hxk2, active compounds read low 0.999 | locus YGR078C, strain PAC10, active compounds read low 1.01 | locus YGR135W, strain pre9, active compounds read low 1.04 | locus YGR229C, strain SMI1, active compounds read low 1.02 | locus YGR252W, strain gcn5, active compounds read low 1.04 | locus YHR013C, strain ard1, active compounds read low 1.04 | locus YHR027C, strain rpn1, active compounds read low 1 | locus YHR030C, strain SLT2, active compounds read low 1 and 1.04 | locus YHR079C, strain IRE1 (second series), active compounds read low 0.987 | locus YHR079C, strain IRE1, active compounds read low 1.04 | locus YHR094C, strain hxt1, active compounds read low 1.01 | locus YHR129C, strain ARP1, active compounds read low 1.02 | locus YHR142W, strain chs7, active compounds read low 1.02 | locus YHR200W, strain rpn10, active compounds read low 1 | locus YIL066C, strain RNR3, active compounds read low 1.01 | locus YIL073C, strain SPO22, active compounds read low 1.02 | locus YIL125W, strain kgd1, active compounds read low 1 | locus YIR030C, strain dcg1, active compounds read low 1 | locus YJL092W, strain hpr5, active compounds read low 1.02 | locus YJL095W, strain BCK1 (second series), active compounds read low 1.02 | locus YJL095W, strain BCK1, active compounds read low 1.03 and 1.02 | locus YJL115W, strain asf1, active compounds read low 1.01 | locus YJL129C, strain trk1, active compounds read low 1.02 | locus YJL134W, strain LCB3, active compounds read low 1.02 | locus YJL154C, strain vps35, active compounds read low 1 | locus YJL164C, strain tpk1, active compounds read low 1.02 | locus YJL166W, strain qcr8, active compounds read low 1.05 | locus YJL168C, strain set2, active compounds read low 1.03 | locus YJL187C, strain SWE1 (second series), active compounds read low 1.01 | locus YJL187C, strain SWE1, active compounds read low 1 | locus YJR043C, strain POL32, active compounds read low 1.01 | locus YJR066W, strain TOR1, active compounds read low 0.909 | locus YKL009W, strain mrt4, active compounds read low 0.996 | locus YKL068W, active compounds read low 0.994 | locus YKL085W, strain MDH1 (second series), active compounds read low 1 | locus YKL085W, strain MDH1, active compounds read low 1 | locus YKL160W, strain elf1, active compounds read low 1.05 | locus YKR001C, strain vps1, active compounds read low 0.991 | locus YKR026C, strain gcn3, active compounds read low 1.01 | locus YKR091W, strain srl3, active compounds read low 1.01 | locus YLL001W, strain dnm1, active compounds read low 1.05 | locus YLL026W, active compounds read low 1.01 | locus YLL041C, strain sdh2, active compounds read low 1 | locus YLR027C, strain aat2, active compounds read low 0.992 | locus YLR039C, strain RIC1, active compounds read low 1.1 | locus YLR058C, strain SHM2, active compounds read low 1.02 | locus YLR102C, strain apc9, active compounds read low 1 | locus YLR113W, strain HOG1, active compounds read low 1.1 | locus YLR221C, strain rsa3, active compounds read low 1.05 | locus YLR258W, strain gsy2, active compounds read low 1.02 | locus YLR262C, strain YPT6 (second series), active compounds read low 1.03 | locus YLR262C, strain YPT6, active compounds read low 1.05 | locus YLR268W, strain sec22, active compounds read low 0.988 | locus YLR320W, strain mms22, active compounds read low 1.07 | locus YLR330W, strain CHS5, active compounds read low 1.01 | locus YLR342W, strain FKS1 (second series), active compounds read low 1.05 | locus YLR342W, strain FKS1, active compounds read low 1.02 | locus YLR357W, strain rsc2, active compounds read low 0.986 | locus YLR370C, strain arc18, active compounds read low 1.02 | locus YLR371W, strain rom2, active compounds read low 1.01 | locus YLR384C, strain iki3, active compounds read low 1.02 | locus YLR418C, strain cdc73, active compounds read low 1.01 | locus YML016C, strain PPZ1, active compounds read low 1.01 | locus YML032C, strain rad52, active compounds read low 1.01 | locus YML120C, strain ndi1, active compounds read low 1.03 | locus YML124C, strain tub3, active compounds read low 0.998 | locus YMR058W, strain fet3, active compounds read low 1.01 | locus YMR078C, strain ctf18, active compounds read low 1.01 | locus YMR125W, strain sto1, active compounds read low 1 | locus YMR129W, active compounds read low 1 | locus YMR205C, strain PFK2, active compounds read low 1.05 | locus YMR223W, strain ubp8, active compounds read low 1.02 | locus YMR231W, strain pep5, active compounds read low 1 | locus YMR263W, strain SAP30, active compounds read low 1.02 | [1] 1.01 | locus YNL067W, strain RPL9B, active compounds read low 1.01 | locus YNL071W, strain lat1, active compounds read low 1.02 | locus YNL183C, strain NPR1, active compounds read low 1 | locus YNL209W, strain ssb2, active compounds read low 1.02 | locus YNL233W, strain BNI4, active compounds read low 1.02 | locus YNL248C, strain rpa49, active compounds read low 0.996 | locus YNL250W, strain rad50, active compounds read low 0.992 | locus YNL271C, strain bni1, active compounds read low 0.995 | locus YNL298W, strain CLA4, active compounds read low 1.02 | locus YNL307C, strain MCK1, active compounds read low 1 | locus YNL322C, strain KRE1 (second series), active compounds read low 1.04 | locus YNL322C, strain KRE1, active compounds read low 1.01 | locus YNR049C, strain mso1, active compounds read low 1.02 | locus YNR052C, strain pop2, active compounds read low 1 | locus YOL006C, strain TOP1, active compounds read low 1.01 | locus YOL012C, strain htz1 0.915 | locus YOL147C, strain pex11, active compounds read low 0.997 | locus YOR001W, strain rrp6, active compounds read low 0.99 | locus YOR061W, strain CKA2, active compounds read low 1.01 | locus YOR069W, strain VPS5, active compounds read low 1.01 | locus YOR070C, strain gyp1, active compounds read low 1.01 | locus YOR080W, strain dia2, active compounds read low 1 | locus YOR083W, strain WHI5, active compounds read low 1.07 | locus YOR106W, strain vam3, active compounds read low 1.04 | locus YOR136W, strain idh2, active compounds read low 0.995 | locus YOR144C, strain elg1, active compounds read low 0.996 | locus YOR184W, strain ser1, active compounds read low 1.03 | locus YOR231W, strain MKK1, active compounds read low 1.07 | locus YOR265W, strain rbl2, active compounds read low 1.01 | locus YOR270C, strain vph1, active compounds read low 1.04 | locus YOR290C, strain snf2, active compounds read low 0.986 | locus YOR316C, strain cot1, active compounds read low 1 | locus YPL051W, strain arl3, active compounds read low 1 | [2] 1.03 | locus YPL078C, strain atp4, active compounds read low 1.02 | locus YPL106C, strain sse1, active compounds read low 1.03 | locus YPL240C, strain hsp82, active compounds read low 1.02 | locus YPL256C, strain CLN2, active compounds read low 1.03 | locus YPR119W, strain clb2, active compounds read low 1 | locus YPR141C, strain kar3, active compounds read low 1.01 | locus YPR163C, strain tif3, active compounds read low 0.989 | locus YPR167C, strain met16, active compounds read low 1 | strain wtn01, active compounds read low 1
